An excerpt weighted towards active compounds, which were near 20% of everything screened.
Shiga toxin inh: blocks Shiga toxin action in Vero cells. inhibition, % at 38.7 µM. Vero cells, Shiga toxin protein synthesis inhibition reporter. AID 2315. 290,000 tested, 9.2% active; in the data active = inhibition mostly above about 28%, no sharp cut-off; inactive = mostly below about 43%; also: 0% is about no effect
Pf growth 48h: inhibits P. falciparum growth in the first generation, 48 h; P. falciparum luciferase growth in erythrocytes, 48 h; 310,000 tested, 5.9% active; Potency, µM (series often up to 28.7 µM), inactives show at the highest dose activity change, negative = inhibition, hits mostly inhibitors; AID 504832; also: potency is read from the fitted curve at half-maximal effect; % is scaled to controls: 0 for no effect and ±100 for the full control effect
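A one-generation exposure of luciferase-tagged malaria parasites in RPMI 1640/Albumax erythrocyte culture, 37 C and 5% CO2. Inhibition is inferred from decreased luminescence after adding detection reagent.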
Cycloheximide cs: counter-screen hit for Shiga toxin inhibitors, cycloheximide; 300,000 tested, 12% active; cell reporter, cycloheximide protein synthesis inhibition counterscreen; AID 2314; max response, %; in the data active = max response mostly above about 13%, no sharp cut-off; inactive = mostly below about 14%; also: read at 38.3 µM for the half of the compounds with a filed dose; 0% is about no effect
HCMV antiviral: human cytomegalovirus inhibition; 410,000 tested, 4.5% active; HFF cells, HCMV-luciferase reporter, 72 h; stronger effect = lower value; activity change, negative = inhibition, % at 57.5 µM; in the data active = activity change below about -60%; inconclusive = no clear call, values can overlap the other calls; inactive = above about -39%; also: % is scaled to controls: 0 for no effect and ±100 for the full control effect
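Human foreskin fibroblasts infected with luciferase-reporter HCMV at MOI 1 PFU/cell, compounds at two doses. Luciferase measured 72 h post infection; normalized to buffer-only basal and Salinomycin (10uM) controls.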
Pf growth 96h: P. falciparum growth inhibition at 96 hours. P. falciparum luciferase reporter growth, 96 h. Potency, µM (top dose mostly 28.7 µM), without a hit: at the highest dose activity change, negative = inhibition, usual class: inhibitors. 320,000 tested, 6.9% active; also: potency is read from the fitted curve at half-maximal effect; % is scaled to controls: 0 for no effect and ±100 for the full control effect
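Infected RBCs, 2% Hct / 0.05% parasitemia final; luciferase-reporter P. falciparum; cpd 96 h, 37 C, 5% CO2; luciferase detection reagent; luminescence.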
* = called active by the depositor; ? = inconclusive; . = no result given. Unless noted, calls follow the shape of the dose curve; as a rule, active = well fitted inhibition curve with a large enough effect; inconclusive = small, poorly fitted or top-dose-only effect, or another doubt; inactive = no such curve, though single readings can be large or run the other way.

SMILES	Shiga toxin inh	Pf growth 48h	Cycloheximide cs	HCMV antiviral	Pf growth 96h
NC(=O)Cn1c(=O)n(CCCC(=O)NC2CCN(Cc3ccccc3)CC2)c(=O)c2ccccc21	-9	.	-4	-3	4%
CC(C)NC(=O)c1ccccc1NC(=O)/C=C/c1ccc([N+](=O)[O-])cc1	-13	30%	-3	9	0%
Cc1ccc(NC(=O)CCC(=O)c2cccs2)cc1F	42	171%	27*	-64*	163%
Oc1csc(Cc2nc(-c3ccc(-c4ccccc4)cc3)cs2)n1	53*	61%	27*	43	4%
CC(=O)Nc1ccc(Nc2nnc(-c3ccc(C)c(S(=O)(=O)NCC4CCCO4)c3)c3ccccc23)cc1 (stereo not drawn)	-11	1µM*	-2	-24	1.2µM*
COc1ccccc1/C=C/C=N/N1CCN(Cc2cccc3ccccc23)CC1	-13	-10%	-2	-24	-16%
CN(Cc1c(C(=O)N/N=C/c2cccc(O)c2)nnn1-c1nonc1N)C1CCCCC1	-13	47%	-5	0	5%
O=C1CN(C(=O)COC(=O)CNS(=O)(=O)/C=C/c2ccccc2)c2ccccc2N1	21	201%	6	?	32%
CN1C(=O)c2ccc(NC(=O)CCS(=O)(=O)c3ccccc3)cc2C1=O	37	9%	7	15	19%
O=[N+]([O-])c1ccccc1Nc1c2ccccc2nc2ccccc12	-12	?	-3	-62*	?
NS(=O)(=O)c1ccc(N2C(=O)C(=O)/C(=C(/O)c3ccccc3)C2c2ccc(Cl)cc2)cc1 (stereo not drawn)	25	-9%	11*	?	-6%
COc1ccc(C2=NOC(C(=O)NC(C)(C)C)C2)cc1 (stereo not drawn)	17	3%	3	30	?
Cc1occc1C(=O)N/N=C/c1ccc2c(c1)OCO2	67*	105%	26*	0	440%
CCOC(=O)c1cccc(N2C(N)=NC(N)=NC2(C)C)c1	61	?	-4	?	8%
Cc1cccc(N2CCN(C(=O)c3cccs3)CC2)c1C	-9	-4%	-3	3	10µM*
COc1cc(OC)cc(C(=O)N(Cc2ccco2)c2c(N)n(Cc3ccccc3)c(=O)[nH]c2=O)c1	.	.	.	-11	.
COc1ccc(CN2C(=O)C(n3ccc4ccccc43)c3cccc(F)c32)cc1 (stereo not drawn)	.	.	.	-72*	.
CCOC(=O)c1c(NC(=O)CSc2ncccn2)sc2c1CCN(Cc1ccccc1)C2	3	?	-2	29	7.4µM*
Cc1cc2[nH]c(=O)c(=O)[nH]c2cc1S(=O)(=O)N1CCN(c2cccc(C)c2C)CC1	-5	?	1	7	4.7µM*
COc1ccc(C(=O)NC(=S)Nc2ccc(CN3CCOCC3)cc2)cc1	47*	-1%	18	25	?
Cc1ccsc1/C=N/NC(=O)c1ccncc1	21	?	8	31	35%
Cc1nc2c3cnn(-c4ccc(C)c(C)c4)c3ncn2n1	70*	72%	29*	20	274%
Cc1ccc(Nc2nc(NCC3CCCO3)nc(N)c2[N+](=O)[O-])cc1 (stereo not drawn)	-6	-28%	1	-27	12µM*
COCC(=O)n1nc(-c2ccc(Cl)cc2)nc1NCc1ccc(F)cc1	48*	.	38*	40	2.9µM*
CN(C)S(=O)(=O)c1cccc(C(=O)NCCNC(=O)c2cccc(S(=O)(=O)N(C)C)c2)c1	21	0%	-1	17	-4%
SMILES	Shiga toxin inh	Pf growth 48h	Cycloheximide cs	HCMV antiviral	Pf growth 96h
COC(=O)C1=C(c2cccc(OCc3ccccc3)c2)C[C@@H]2CC[C@H]1N2C(=O)NCc1ccc2[nH]ccc2c1	.	13µM*	.	66	?
COc1ccc(CCNC(=O)COc2nncc3ccccc23)cc1	2	-11%	0	-7	29%
CCCCCCc1c(O)c2ccccc2[nH]c1=O	19	-5%	-2	34	?
Cc1ccc(Cn2c(=O)c3c(nc4n3CCN4Cc3ccco3)n(C)c2=O)cc1	1	13µM*	-1	-17	33%
COc1ccc(CNCC(O)COc2ccc(C(C)(C)c3ccccc3)cc2)cc1 (stereo not drawn)	-7	9.3µM*	-7	?	?
O=C(c1cnccn1)N1CCN(S(=O)(=O)c2ccc3ccccc3c2)CC1	-4	-17%	1	-17	.
COc1cccc2c(=O)n(CC(=O)Nc3ccccc3)ccc12	11	24%	7	34	46%
O=C(N/N=C\c1c(O)ccc2ccccc12)c1ccc(Cn2cccn2)o1	-3	?	-2	-99*	?
O=C(CCc1ccccc1)Nc1ccc(Cl)cn1	134*	82%	46*	-30	14%
O=C(OCc1ccccc1)/C(=C/c1cccc([N+](=O)[O-])c1)NC(=O)c1ccco1	-4	-26%	-2	-7	?
Cc1ccccc1C(=O)Nc1ccc(C(=O)N/N=C/c2ccc(O)c(Br)c2)cc1	21	?	8	-20	-1%
CCOC(=O)c1c(NC(=S)Nc2ccccc2)sc2c1CCN(CCc1ccccc1)C2	-22	13µM*	-7	.	2.3µM*
Cc1c(C)n(Cc2ccccc2)c2ncnc(NCCO)c12	4	?	-3	50	-7%
CCOC(=O)c1c(/N=C/C2=C(O)CC(C)(C)CC2=O)sc(C(C)=O)c1C	57*	22%	23*	-36	34%
Cc1ccc(F)cc1NC(=O)COC(=O)c1ccc2ncsc2c1	.	-1%	.	0	-14%
CCC(Sc1nc(C)cc(=O)[nH]1)C(=O)Nc1nc2c(s1)CCCC2 (stereo not drawn)	42*	33%	15*	16	?
CC(CCn1cccn1)NC(=O)c1cc(COc2ccc(F)cc2F)on1 (stereo not drawn)	9	11%	-4	-38	?
CCOc1ccc(N(CC(=O)Nc2ccc(Br)cc2)S(C)(=O)=O)cc1	54*	51%	30*	89	?
O=C(c1cc(COc2ccc(F)cc2Cl)on1)N1CCSCC1	67*	106%	62*	60	?
COc1cccc(-c2cc(C(=O)Nc3ccc(N(C)C(C)=O)cc3)c3cc(Br)ccc3n2)c1	.	.	.	-97*	.
NS(=O)(=O)c1ccc(NC(=O)C2Cc3ccccc3C(=O)O2)cc1 (stereo not drawn)	-12	16%	1	-22	-2%
CCC(C)N(C)C1CCN(C(=S)Nc2cccc(SC)c2)CC1 (stereo not drawn)	4	20%	-2	-1	-21%
CCOC(=O)c1cc(-c2ccc(F)cc2)n(CC(=O)NC2CCCCCC2)c1C	.	.	.	0	.
COC(=O)c1c(-c2ccccc2Cl)noc1/C=C/N(C)C	8	-1%	5	18	-14%
COc1ccc(CC(=O)N2CCN=C2SCc2cccc([N+](=O)[O-])c2)cc1	-5	10µM*	9	-22	?
Cc1ccc2c(c1)c(=O)c1ccccc1n2CCCC(=O)Nc1ccc(C)c(F)c1	.	.	.	-74*	.
COc1ccc2cc(C#N)c(SCC(=O)NNC(=O)Cc3ccccc3)nc2c1	11	-5%	-1	-31	-19%

Screening results: PubChem, National Center for Advancing Translational Sciences (NCATS)
